According to PubChem BioAssay AID1259343 (VanderVen Lab, College of Veterinary Medicine, Cornell …, 2017):
In all, about 6,200 compounds went through this assay and about 2,900 (47%) were called active. So high a share suggests a set chosen from earlier hits. Some of the results follow. Values without a mark were called inactive. No stated cut-off is given here; in the data, active means inhibition above about 50%; inactive means the rest.

Experiment: Mycobacterium tuberculosis growth inhibition, primary screen (AID 1259343)
Conditions: inhibition: at 10 µM, stronger effect = higher value; outcome: 10 uM

Compound | inhibition
Fc1ccc(N2CCN(C[C@H]3CN4CC[C@H]3C[C@@H]4CNC(=S)Nc3ccc(-n4cccn4)cc3)CC2)cc1 | 95.6% (active)
CCOC(=O)CNc1c(-c2ccc(C(F)(F)F)cc2)nc2ccc(Br)cn12 | 24.2%
CC(C)(C)CC(C)(C)NC(=O)c1ccc(C#N)cc1 | -11.6%
CCc1c(C)nc(-n2nc(C)cc2NC(=O)c2cccc3ccccc23)[nH]c1=O | 100% (active)
CN(C)c1ccc(CN(C)S(=O)(=O)Cc2ccccc2)cc1 | 30.6%
Cc1cccc(-c2nnc(C(C)Oc3ccccc3C#N)o2)c1 (centres undefined) | 23.4%
O=c1cc(-c2c(F)c(F)c(F)c(F)c2F)oc2c(F)c(F)c(F)c(F)c12 | 100% (active)
COc1ccccc1OCCCN1C(=O)C2(OCCCO2)c2ccccc21 | 40.7%
Cc1ccc(-c2nc(SCc3ncc(C(C)C)o3)n[nH]2)cc1 | 11.4%
Cc1noc(-c2ccnc(NCc3ccc(C#N)cc3)c2)n1 | 22.9%
CC1=C(C#N)C(C(F)(F)F)(C(F)(F)F)N=C(C2CCCCC2)N1 | 11.3%
NC(COCc1ccccc1)c1csc(Nc2cc(Oc3ccccc3)ncn2)n1 (centres undefined) | 76.8% (active)
O=C(O)C1C2C=CC(C2)C1C(=O)Nc1nc(-c2ccc(Cl)s2)cs1 (centres undefined) | 35.5%
CCCOc1ccc(C=C2SC(=S)NC2=O)cc1 | 86.5% (active)
Cc1cccc(C(=O)O)c1O | 23.2%
Nc1cnn(Cc2ccc(Br)cc2)c1 | 94.8% (active)
Oc1c(C(c2ccncc2)N2CCOCC2)cc(Cl)c2cccnc12 (centres undefined) | 101% (active)
CN(C)C(CNC(=O)c1ccc(C(F)(F)F)cc1)c1c(F)cccc1Cl (centres undefined) | 8.7%
O=c1c2ccccc2nc(SCc2ccc([N+](=O)[O-])cc2)n1CC1CCCO1 (centres undefined) | 26.6%
O=C(O)c1cc(F)ccc1NS(=O)(=O)c1ccc(Cl)cc1 | 70% (active)
c1csc(-c2nc(SCC3COc4ccccc4O3)n[nH]2)c1 (centres undefined) | -27.5%
CC(C)=NNc1nc(Cl)c(C#N)c(Cl)c1Cl | 102% (active)
COc1ccccc1N(C)CC(=O)NC12CC3CC(CC(C3)C1)C2 | 9.54%
Clc1ccc(C2=CC(c3ccc4c(c3)OCO4)n3nc(-c4ccccc4)nc3N2)cc1 (centres undefined) | -34.2%
COc1ccc2c(=O)c3c(=O)n(-c4ccccc4)c(C4CCCCC4)nc3oc2c1 | -17.1%
CC1c2cccn2CCN1Cc1csc(Nc2ccccc2)n1 (centres undefined) | 20.8%
O=C(NCC1CCCCO1)c1ccc2oc(CCCc3ccccc3)nc2c1 (centres undefined) | 47%
COc1ccc(NC(=O)N2CCCC(C(=O)c3cccc(OC(C)C)c3)C2)cc1OC (centres undefined) | 19%
CCc1cnc(C)nc1N1CCCC(C(=O)c2ccc(C(F)(F)F)cc2)C1 (centres undefined) | 51.3% (active)
